GSTO1 inh: inhibitors of recombinant GSTO1, primary screen, counter-screen for RBBP9 inhibitor project, biochemical, fluorescence polarization | Glutathione S-transferase omega-1 (Homo sapiens), P78417 | activity-based probe fluorescence polarization | inhibition, % at 5.96 µM | 300,000 tested, 1.1% active;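 active = inhibition above the campaign mean inhibition plus 3 SD, cut at about 35% in these data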
Fam108B inh: mouse Fam108B serine hydrolase inhibitors, primary screen, counter-screen for RBBP9 inhibitor project, biochemical, fluorescence polarization | recombinant Fam108B, FP-Rh probe fluorescence polarization | inhibition, % at 9.51 µM | 300,000 tested, 0.33% active;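 active = inhibition above the screen mean inhibition plus 3 SD, computed separately per campaign, cut at about 18% in these data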;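 also: inhibitors lower polarization as less probe binds the enzyme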
PME-1 primary: PME-1 inhibitors via competitive probe labeling, primary screen, biochemical, fluorescence polarization, FP-Rh probe, HTS; recombinant PME-1; inhibition, % at 5.9 µM; 320,000 tested, 0.53% active; AID 2130, 2009;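 active = inhibition above the campaign mean of all compounds plus 3 SD, cut at about 26% in these data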;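 also: competitive labeling of PME-1 active site by serine hydrolase directed probe; inhibitors block probe labeling so polarization falls and inhibition rises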
LYPLA2 inh: LYPLA2 inhibitors, primary screen, counter-screen for PME1 inhibitor project, biochemical, fluorescence polarization, FP-Rh probe ABPP; Acyl-protein thioesterase 2 (Homo sapiens), O95372; recombinant LYPLA2; inhibition, % at 5.9 µM; 320,000 tested, 0.38% active;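 active = inhibition above the screen-wide mean plus 3 SD, limit set per campaign, cut at about 26% in these data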
LYPLA1 inh: LYPLA1 inhibitors, primary screen, counter-screen for PME1 inhibitor project, biochemical, fluorescence polarization, FP-Rh probe ABPP; Acyl-protein thioesterase 1 (Homo sapiens), O75608; recombinant LYPLA1; inhibition, % at 5.9 µM; 320,000 tested, 0.16% active; AID 2174, 2009;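 active = inhibition above the mean of all tested compounds plus 3 SD, set per campaign, cut at about 14% in these data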;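 also: inhibitors block serine hydrolase probe labeling of LYPLA1 so polarization falls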
PAD4 FP inh: human PAD4 inhibitors, primary screen, biochemical, fluorescence polarization, 1536-well format. Protein-arginine deiminase type-4 (Homo sapiens), Q9UM07. recombinant PAD4, RCA probe fluorescence polarization. inhibition, % at 6.36 µM. 330,000 tested, 0.41% active. AID 485272, 2010;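 active = percent inhibition above a cutoff equal to the mean of all tested compounds plus 3 SD, cut at about 15% in these data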
Target sequence (Q9UM07 whole entry, looked up): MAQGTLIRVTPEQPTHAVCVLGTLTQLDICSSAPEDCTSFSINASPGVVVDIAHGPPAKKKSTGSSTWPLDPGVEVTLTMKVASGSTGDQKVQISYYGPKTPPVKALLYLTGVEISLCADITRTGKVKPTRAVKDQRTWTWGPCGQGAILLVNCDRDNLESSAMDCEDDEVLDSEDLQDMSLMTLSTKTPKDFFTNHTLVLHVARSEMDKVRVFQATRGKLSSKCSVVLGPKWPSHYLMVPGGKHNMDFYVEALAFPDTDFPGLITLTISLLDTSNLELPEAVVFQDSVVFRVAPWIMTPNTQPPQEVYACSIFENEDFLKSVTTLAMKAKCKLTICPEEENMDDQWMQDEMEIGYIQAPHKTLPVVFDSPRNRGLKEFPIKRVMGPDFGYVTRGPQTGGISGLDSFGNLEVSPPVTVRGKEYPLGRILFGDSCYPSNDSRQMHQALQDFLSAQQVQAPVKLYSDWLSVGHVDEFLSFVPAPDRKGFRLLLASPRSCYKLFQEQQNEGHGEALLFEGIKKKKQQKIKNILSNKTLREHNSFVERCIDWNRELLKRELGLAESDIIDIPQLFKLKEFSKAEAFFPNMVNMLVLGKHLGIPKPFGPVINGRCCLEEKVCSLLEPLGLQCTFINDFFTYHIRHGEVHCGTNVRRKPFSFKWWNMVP
PAD4 FP conf: human PAD4 inhibitors, confirmation, biochemical, fluorescence polarization; shares compounds with PAD4 FP inh; recombinant PAD4, RCA probe fluorescence polarization; inhibition, % at 6.36 µM; 1,200 tested, 28% active; AID 488796, 2010;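 active = mean inhibition across replicates above the hit cutoff set by the earlier primary screen, cut at about 15% in these data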;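 also: inhibitors block active-site labeling by the probe so polarization falls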
Of the large screens only hits and unclear results are named; the others gave an inactive call (follow-up assays come after a bar, where shown). Compounds with a hit are over-represented: about 1.7% of the library has one in this group of screens.

C(=C\CSc1nnnn1-c1ccccc1)/CSc1nnnn1-c1ccccc1	none
O=C(NCc1cccnc1)NC(C(F)(F)F)C(F)(F)F	none
Cc1cc(C)nc(NCC(O)CNc2ccccc2Cl)n1 (centres undefined)	none
Cc1ccc(COC(=O)c2nn(C)c(=O)c3ccccc23)cc1	PAD4 FP inh 25 | PAD4 FP conf inactive
C[C@@H]1CN([C@@H](C)CO)C(=O)Cc2cc(NS(=O)(=O)c3cn(C)cn3)ccc2O[C@@H]1CN(C)C(=O)Nc1ccccc1	none (no result: GSTO1 inh, Fam108B inh, PME-1 primary, LYPLA2 inh, LYPLA1 inh)
Cc1ccc(S(=O)(=O)/N=C(/Sc2ccccc2C(=O)O)c2ccccc2)cc1	PAD4 FP inh 18 | PAD4 FP conf 25
Cc1cc(NC(=O)CCC(=O)N(c2ccccc2)C(C(=O)NC2CCCC2)c2ccccc2F)no1 (centres undefined)	PAD4 FP inh 19 | PAD4 FP conf inactive
Cc1cc(C)cc(NC(=S)/C(=C(\[O-])c2ccc(Cl)s2)[n+]2cccc(C)c2)c1	PAD4 FP inh 90 | PAD4 FP conf inactive
Cc1ccc(OCCCNC2CCCC2)cc1	PAD4 FP inh 17 | PAD4 FP conf inactive
CC1=CC(C)(C)N2C(=O)C3(C(C#N)=C(N)OC4=C3C(=O)CC(C)(C)C4)c3c(C)c(C)cc1c32 (centres undefined)	PAD4 FP inh 39.9 | PAD4 FP conf inactive
COc1ccc(/C=N/Nc2nnc(C)n2N)cc1OC(C)=O	PAD4 FP inh 45 | PAD4 FP conf inactive
CC(=O)Nc1ccc(S(=O)(=O)Nc2cccc(C(=O)Nc3ccccc3C(=O)O)c2)cc1	PAD4 FP inh 18 | PAD4 FP conf inactive
CC1CC(C)CN(S(=O)(=O)c2ccc(C(=O)NNC(=O)c3ccccc3F)cc2)C1 (centres undefined)	none (no result: GSTO1 inh, Fam108B inh, PME-1 primary, LYPLA2 inh, LYPLA1 inh)
COc1ccccc1C1CC(c2cccs2)=Nc2ccccc2S1 (centres undefined)	PAD4 FP inh 22.7 | PAD4 FP conf inactive
CCOc1ccc(N=C/C=C/c2ccccc2)c(O)c1	GSTO1 inh 54.5, PME-1 primary 58.4, PAD4 FP inh 26.2 | PAD4 FP conf inactive
O=C1Nc2ccc([N+](=O)[O-])cc2C1(O)N1CCCCC1 (centres undefined)	none
O=C(COc1ccccc1Cl)NNC(=O)c1ccc(-n2cncn2)c([N+](=O)[O-])c1	none (no result: GSTO1 inh, Fam108B inh)
Cc1cc2ncn(-c3ncccc3[N+](=O)[O-])c2cc1C	PAD4 FP inh 86.6 | PAD4 FP conf inactive
O=C1CN(C(=O)c2cccc(F)c2)C(c2ccc(F)cc2)c2cc(F)ccc2N1 (centres undefined)	none
Cc1nn(-c2ccccc2)c2c1C(c1ccncc1)C(C#N)=C(N)O2 (centres undefined)	PAD4 FP inh 25 | PAD4 FP conf inactive
CC(=O)N1CC[n+]2c(-c3ccc(Cl)cc3Cl)csc21	PAD4 FP inh 16 | PAD4 FP conf inactive
COc1cccc(CNCCO)c1OCc1ccccc1Cl	none
O=C(CSC1=NCCS1)Nc1nc2ccccc2s1	PAD4 FP inh 17 | PAD4 FP conf inactive
COc1ccc(C(C[N+](=O)[O-])c2c(C)[nH]n(-c3ccccc3)c2=O)cc1 (centres undefined)	GSTO1 inh 82, PAD4 FP inh 17 | PAD4 FP conf inactive
Cc1ccc(-n2nc(C)c3c2OC(N)=C(C#N)C3c2cccs2)cc1 (centres undefined)	PAD4 FP inh 41 | PAD4 FP conf inactive
CN(C(=S)NC(=O)C12CC3CC(CC(C3)C1)C2)c1ccc(O)cc1	PAD4 FP inh 24.2 (no result: GSTO1 inh, Fam108B inh, PME-1 primary, LYPLA2 inh, LYPLA1 inh) | PAD4 FP conf inactive
COc1ccc(C(=O)Nc2c3c(nn2-c2ccc([N+](=O)[O-])cc2)CS(=O)(=O)C3)cc1	none
COC(=O)Nc1ccc(SCC(=O)c2cccc([N+](=O)[O-])c2)cc1	PAD4 FP inh 26 | PAD4 FP conf 19
Cc1c(C)n(Cc2ccc(F)cc2)c2ccc(C(=O)NCCCN3CCOCC3)cc12	none
CCOc1ccc(NC(=O)CN(C)C(=O)CC2CCCC2)cc1OCC	none (no result: GSTO1 inh, Fam108B inh)
Nc1nc(-c2c[nH]c3ccccc23)cs1	none
COC(=O)c1[nH]c(=O)c2ccccc2c1O	PAD4 FP inh 30.8 | PAD4 FP conf inactive
NC(CCCCc1ccccc1)c1cccc2ccccc12 (centres undefined)	none
CC(=O)N1CCCC(N2CCN(c3cccc(C(F)(F)F)c3)CC2)C1 (centres undefined)	none
COc1cccc2cc(C(=O)NCCc3ccccc3)oc12	PAD4 FP inh 16.8 | PAD4 FP conf inactive
CCOC(=O)N/N=C/c1ccccc1F	none
COc1ccccc1Nc1ccc(NS(=O)(=O)c2ccc(C(C)=O)cc2)cc1	none
Cc1ncc(N=Nc2ccc(F)cc2)c(-c2ccc(Cl)cc2)n1	PAD4 FP inh 18 | PAD4 FP conf inactive
O=C(COc1ccc(S(=O)(=O)NCc2ccccc2)cc1Cl)NCc1ccccn1	none
COCCn1c(C)cc(C(=O)COc2ccc(N(C)S(=O)(=O)c3ccc(C)cc3)cc2)c1C	none (no result: GSTO1 inh, Fam108B inh)
O=C1NC2=C(CCc3ccccc32)C(c2ccccc2)N1 (centres undefined)	PAD4 FP inh 27 | PAD4 FP conf inactive
Cc1oc2ccc(OC(=O)c3cccs3)cc2c1C(=O)OC(C)C	none
O=C(COc1ccc(Br)cc1)Nc1ccc(N2CCOCC2)cc1N1CCOCC1	none (no result: GSTO1 inh, Fam108B inh)
COc1ccc(N/C=C2\CCc3ccccc3C2=O)cc1	none
Cc1ccc(NC(=O)c2ccc(=O)[nH]n2)cc1S(=O)(=O)Nc1ccc(SC(F)F)cc1	PAD4 FP inh 22 (no result: GSTO1 inh, Fam108B inh, PME-1 primary, LYPLA2 inh, LYPLA1 inh) | PAD4 FP conf inactive
COc1ccc(CCCC(=O)Nc2ccccc2F)cc1	none
CSc1cccc(NC(=O)CN(Cc2ccc(Cl)cc2)S(C)(=O)=O)c1	none
O=C(O)CC(SCC(=O)Nc1ccc(Cl)c(S(=O)(=O)N2CCOCC2)c1)C(=O)O (centres undefined)	PAD4 FP inh 21 | PAD4 FP conf inactive
CS(=O)(=O)c1ccccc1-c1nnc(NC(=O)c2ccc3ncsc3c2)o1	PAD4 FP inh 22 | PAD4 FP conf inactive
CCNC(=O)Nc1cc(OC)c(OC)cc1C(=O)O	none
CCN(CC(=O)Nc1ccccc1C(F)(F)F)C(=O)CN1C(=O)NC2(CCCC2)C1=O	none
O=P(O)(O)c1ccccc1OCc1ccccc1	none
Cc1ccc(NC(=O)COC(=O)C2=NNC(=O)CC2)c(Br)c1	none (no result: GSTO1 inh, Fam108B inh, PME-1 primary, LYPLA2 inh, LYPLA1 inh)
COCCOC(=O)C(C#N)c1nc2ccccc2nc1N1CCCC1 (centres undefined)	PAD4 FP inh 18 | PAD4 FP conf inactive
Cc1cccc(NC(=S)NCc2ccc3c(c2)cc(C)n3C)c1C	PAD4 FP inh 19 | PAD4 FP conf inactive
COCC(=O)Nc1c(C(=O)Nc2ccc3c(c2)OCO3)oc2ccccc12	none

Assay outcomes: PubChem, The Scripps Research Institute Molecular Screening Center
